Results reported in article PMC4552634, “A New Set of Chemical Starting Points with Plasmodium falciparum Transmission-Blocking Potential for Antimalarial Drug Discovery” (PLoS ONE, 2015).
Hit rate of the full screen: of about 13,000 compounds, about 3,200 (25%) showed an effect of 50% or more. The list shows a part of the results.

These compounds were tested on P. falciparum stage V gametocytes. Conditions: 48 h, 5 µM; inhibitor.
Parameters: BacTiter-Glo ATP luminescence viability of purified stage V gametocytes in 384-well plates, per cent inhibition versus DMSO

Compound | % Inhibition [%]
Nc1n[nH]c(-c2ccccc2Nc2ccnc3cc(-c4nccs4)ccc23)n1 [TCMDC-138301] | 14.85
CCN(CCO)CCCC(C)Nc1ccnc2cc(Cl)ccc12 (centres unmarked) [TCMDC-123987] | 30.66
COc1ccc(NC(=O)[C@H](Cc2ccccc2)Nc2cc(C)nc(Nc3ccccc3)n2)cc1 [TCMDC-134733] | -3.042
CN(C)c1ccc(CN2CCC(CNC(=O)c3cc(-c4ccccc4Cl)cs3)C2)cc1 (centres unmarked) [TCMDC-134455] | 49.98
COc1ccc(CNCCc2cccs2)cc1-c1ccc(S(=O)(=O)NCCN2CCCC2)s1 [TCMDC-132477] | 85.27
Cc1c(-c2ccccc2)ccc2[nH]cc(CC#N)c12 [TCMDC-139748] | 49.07
CCNc1cc(C(=O)N[C@@H](Cc2ccccc2Cl)[C@H](O)CNC(C)CCCC(C)C)cc(N2CCCCS2(=O)=O)c1 (some centres unmarked) [TCMDC-135224] | 92.78
CCN(CC)CCNC(=O)c1ccc(Nc2ncc([N+](=O)[O-])c(Nc3ccccc3OC)n2)cc1 [TCMDC-138727] | 73.19
CC[C@H]1CN2CC[C@@H]1C[C@H]2[C@H](O)c1cc(N2CCC(C)CC2)nc2ccc(OC)cc12 [TCMDC-141419] | 96.92
CC1CCN(c2nc(C(=O)Nc3cccc4c3CCCC4)c(C(C)C)s2)CC1 [TCMDC-134662] | 11.59
COc1ccc(Nc2nc(C)cc(NCc3ccc(-c4c(C)noc4C)cc3)n2)cc1 [TCMDC-134024] | -1.002
COc1cc2nccc(Nc3ccc(OCc4ccc(NC(C)=O)cc4)cc3)c2cc1OC.Cl [TCMDC-138198] | -13.16
Cc1c(Br)cc2[nH]c(-c3ccc(C(=O)NC4CCN(Cc5ccccc5)CC4)cc3)nc2c1C [TCMDC-140026] | -88.51
Cc1cc(N(C)CCN(C)C)nc(Nc2ccc(Cl)cc2)n1 [TCMDC-137008] | 22.54
CC(C)c1ccc(N2CCN(CCCCNC(=O)c3ccc(NC(=O)c4cc(Cl)cc(Cl)c4)cc3)CC2)cc1 [TCMDC-138232] | -31.61
CC(=O)Nc1ccc(CN(Cc2cccc(OC(C)(C)C)c2)Cc2ccc3c(c2)OCCO3)cc1 [TCMDC-136613] | 87.49
CN(c1ccc(NC(=O)Nc2cc(C(C)(C)C)on2)cc1)c1ccnc(NCCN2CCOCC2)n1 [TCMDC-141706] | 2.344
Cc1c(C(=O)N(C)C)sc2c1c(=O)n(Cc1ccccc1)c(=O)n2CC(=O)Nc1ccccc1F [TCMDC-125279] | 4.453
CCC(C)NC(=O)CN1CN(c2ccccc2)C2(CCN(C(=O)c3ccc(-c4ccccc4)cc3)CC2)C1=O (centres unmarked) [TCMDC-125175] | -41.83
COc1cccc(OC)c1OCCCON1C(N)=NC(N)=NC1(C)C [TCMDC-131731] | 5.866
CCCOc1ccc(N2C(N)=NC(N)=NC2(C)C)cc1 [TCMDC-137702] | -17.71
C(=Cc1nc2ccccc2s1)c1ccc2c(c1)OCCO2 [TCMDC-124539] | 68.35
COc1ccc(NC(=O)[C@H](CC(C)C)Nc2cc(C)nc(NCCOc3ccccc3)n2)cc1 [TCMDC-134760] | 36.25

Compound | % Inhibition [%]
Clc1ccc(-c2cnc3ccc(NCc4ccncc4)nn23)cc1 [TCMDC-136682] | 21.16
COc1ccc(NC(=O)c2ccc(Br)c(C)c2)cc1N1CCN(Cc2ccccc2)CC1 [TCMDC-139031] | -19.8
CC(C)(CN)c1nc(-c2ccc(Cl)c(O)c2)c(-c2ccnc(N)n2)[nH]1 [TCMDC-141019] | -19.39
O=C(Nc1ccccc1)Nc1ccc(-n2ccc(C(F)(F)F)n2)cc1 [TCMDC-123480] | -19.16
CCOC(=O)c1[nH]c(-c2cccc(F)c2)nc1N [TCMDC-131794] | -46.62
O=C(NCc1ccc(C(=O)N2CCC(N3CCCCC3)CC2)cc1)c1cc(-c2cccc(C(F)(F)F)c2)ccc1O [TCMDC-139090] | -1.594
COc1ccc(-c2cnc(N)c(-c3ccc(O)c(OC)c3)c2)cn1 [TCMDC-133350] | 11.39
Cc1nccn1Cc1cc(C(C)(C)C)c(O)c(C(C)(C)C)c1 [TCMDC-131329] | -8.756
Cc1cccc2[nH]c(-c3ccc(-c4ccc(NC(=O)C(=O)c5cccn5C)cc4)cc3)nc12 [TCMDC-136908] | 78.98
Cc1ccc(NS(=O)(=O)c2ccc(C(C)N3CCC(N4CCCCC4)CC3)cc2)cc1C (centres unmarked) [TCMDC-133540] | 11.79
Cc1ccc(NC(C)C(=O)Nc2ccccc2)cc1S(=O)(=O)N1CCCCCC1 (centres unmarked) [TCMDC-124868] | -63.29
CCCCCCCN1CCC(NC(=O)Nc2ccnc3ccc(OC)cc23)C(C(=O)OCC)C1.O=C(O)C(=O)O (stereo not drawn) [TCMDC-139929] | -3.335
CCC(C)NC(=O)CN1CN(c2ccccc2)C2(CCN(C(=O)c3ccc4ccccc4c3)CC2)C1=O (stereo not drawn) [TCMDC-125174] | -36.87
O=C(Cc1ccc(-c2ccccc2)cc1)N[C@H]1CCN(Cc2ccc(OCCCN3CCCCC3)cc2)C1 [TCMDC-141776] | 70.4
CCOc1cc(C(=O)NC2CC(C)(C)NC(C)(C)C2)ccc1-c1cc2cc(Cl)c(Cl)cc2[nH]1 [TCMDC-139960] | 72.27
CCN(CC)CCN(Cc1ccc(-c2ccc(C(F)(F)F)cc2)cc1)C(=O)CN1C(CCc2cccc(F)c2F)=NS(=O)(=O)c2ccccc21 [TCMDC-141806] | 67.96
C=C1N(C)c2cc([N+](=O)[O-])c(N)cc2C1(C)C [TCMDC-125319] | -63.8
Brc1ccc(Nc2nc(NCC3CCCO3)c3ccccc3n2)cc1 (centres unmarked) [TCMDC-124563] | 15.52
NOCCCOc1ccc(Cl)cc1 [TCMDC-123471] | 6.801
Cc1cccc(C(=O)N2CCN(Cc3cccc(NC(=O)c4ccco4)c3)CC2)c1 [TCMDC-136323] | 80.03
CC(=O)Nc1nc(C(=O)Nc2ccc(-c3ccc(-c4nc5ccccc5[nH]4)cc3)cc2)cs1 [TCMDC-137128] | -5.634
Cc1ccc(C(C)C)c(Oc2cnc(NC(CO)c3ccccc3)nc2N)c1 (centres unmarked) [TCMDC-135558] | 13.9
COc1ccc2ccc(F)c(CC(=O)N3CCOC(CNCc4cccc(-c5ccsc5)n4)C3)c2n1 (centres unmarked) [TCMDC-135027] | 10.39

Compound | % Inhibition [%]
COc1cccc2cc(C(=O)N[C@@H](CC(C)C)C(=O)N[C@H](C=NN3CC(=O)NC3=O)CC(C)C)oc12 [TCMDC-136063] | 6.388
CC1CC(NCCCNc2cc(=O)c3ccccc3[nH]2)c2cc(Cl)c(Cl)c(Cl)c21 (stereo not drawn) [TCMDC-139479] | 22.71
O=C(c1ccc(Cl)cc1)C1CCN(CCCOc2ccc3c(c2)CCNCC3)CC1 [TCMDC-141781] | 60.35
CN1CCN(c2cccc(-c3nnc(-c4cccc(OCC(=O)NCc5ccc(C(F)(F)F)cc5)c4)o3)c2)CC1 [TCMDC-134943] | 0.9055
CCOc1c(OC)ccc2c1CCN(CCN1CCC(NC(=O)c3ccc(-c4cccc(C(F)(F)F)c4C(F)(F)F)cc3)CC1)C2 [TCMDC-135432] | -45.25
CC1(C)C(=O)Nc2ccc3c(c21)CC1SC(=O)NN=C31 (stereo not drawn) [TCMDC-131539] | 68.11
COCC(C)n1c(C)cc(C(=O)CSc2nnc(Nc3ccccc3)s2)c1C (stereo not drawn) [TCMDC-123611] | 2.084
Cc1cccn2c(=O)c3cc(C(=O)NCCN4CCOCC4)c(=N)n(CCc4ccccc4)c3nc12 [TCMDC-124570] | 5.032
Cc1cc(NC2CCN(CC3CCCCC3)C2)nc(Nc2ccc(Br)cc2)n1 (centres unmarked) [TCMDC-137022] | 32.36
c1cc(CN2CCN(c3ccncc3)CC2)cc(-c2ccc(-c3nc4ccccc4[nH]3)cc2)c1 [TCMDC-132921] | 36.65
Cc1cc(NN=Cc2ccccn2)c2cc(C(F)(F)F)ccc2n1 [TCMDC-142022] | 35.2
CN(C)c1cccc2c1nc(-c1ccc3c(c1)CCO3)n2CCNCc1ccccc1 [TCMDC-134062] | 5.243
O=C1CN(C(=O)CCC2CCCC2)C(c2ccc(F)cc2)c2cc(F)ccc2N1 (centres unmarked) [TCMDC-124463] | -48.27
COC(=O)c1ccc(CC(C)NCC(O)c2cccc(SC(F)(F)F)c2)cc1 (centres unmarked) [TCMDC-131494] | 25.48
COc1cccc(C2CCCN(CCCCNC(=O)c3ccc(NC(=O)c4ccc(Cl)cc4)cc3)C2)c1 (centres unmarked) [TCMDC-138283] | 16.5
CN1CCN(Cc2ccc(-c3ccc4c(Nc5ccc(Oc6ccccc6)cc5)ccnc4c3)o2)CC1 [TCMDC-138402] | 53.53
CCn1c(-c2nc(-c3ccnc(N4CCN(C)CC4)c3)cnc2N)nc2cc(S(C)(=O)=O)ccc21 [TCMDC-134155] | 31.49
COc1ccc(CNC2CCN(C)CC2)cc1-c1ccc(S(=O)(=O)NCCc2ccccn2)s1 [TCMDC-132256] | 13.25
CCOc1cc(Br)c(C(C)NC(=O)c2ccccc2)cc1OCC (centres unmarked) [TCMDC-123743] | 65.54
CN(C)c1ccc(CN2CCCC(CNC(=O)c3ccc(-c4cccc(C(F)(F)F)c4)s3)C2)cc1 (centres unmarked) [TCMDC-134324] | 98.4
CC(C)(C)c1ccc(C(=O)N2CCC3(CC2)C(=O)N(CC(=O)NCC2CCCO2)CN3c2ccccc2)cc1 (stereo not drawn) [TCMDC-125172] | -58.74
O=[N+]([O-])c1cccc(NC(=S)N2CCCN(Cc3ccc(C(F)(F)F)cc3)CC2)c1 [TCMDC-141016] | 26.08
